Data reported in the supplement of paper PMC3334620.
In all, about 33,000 sequences were measured (“E-score (-0.5 to 0.5)”: median about -0.04, highest 2% from about 0.36 on). Shown is part of a subset that was picked to be rich in the highest values.

Biological target: T1, Hmlalpha2 (UniProt P0CY09)
T1 sequence: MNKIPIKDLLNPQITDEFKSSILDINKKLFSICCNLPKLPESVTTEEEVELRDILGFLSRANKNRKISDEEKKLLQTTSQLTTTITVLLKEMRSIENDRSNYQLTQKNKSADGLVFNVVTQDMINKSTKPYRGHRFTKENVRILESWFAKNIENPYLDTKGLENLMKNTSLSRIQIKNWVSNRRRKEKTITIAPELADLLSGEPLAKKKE
Test: PBM E-score (8-mer binding enrichment) (E-score (-0.5 to 0.5)); higher = stronger / more preferred TF binding
Settings: protein concentration: 200 nM; construct: GST-full length
Procedure: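 Universal 'all 10-mer' protein binding microarrays (Agilent AMADID 015681) probed with GST-tagged S. cerevisiae TFs (full-length or DBD) made by in vitro transcription/translation (PURExpress), about 100-200 nM. Bound TF was detected with fluorescent anti-GST. Each ungapped 8-mer (which stands for itself and its reverse complement) is scored by the PBM enrichment score (E-score), a modified Wilcoxon-Mann-Whitney statistic from -0.5 to +0.5, computed with the Universal PBM Analysis Suite. Scale: above 0.35 generally sequence-specific binding.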

Sequence	PBM E-score
CGCTCTTA	0.0692
CACGTAAC	0.196
ACCGTGTA	0.473
TACAACAA	0.343
AGATTGTG	0.0599
AACATAAT	0.287
CAACTGCG	-0.126
GATACATC	0.169
ACGTTAAA	0.362
GTTGTTGA	0.259
GGGAGAGA	-0.33
GAAGCAAA	0.156
ATATTCTA	0.169
AGGTAAAG	0.19
ACCATGTC	0.296
ACCATGTG	0.188
ACGCTCCT	0.0508
AATAAGCC	-0.212
ACTAACAA	0.253
AGACATGA	0.275
ACCATTAG	-0.0407
TCATGCCA	0.0681
AAAACACG	0.426
ATTCTACA	0.371
GTGGGACA	-0.0285

Sequence	PBM E-score
ACGGGGAA	-0.0619
AGTTGTAA	0.248
GAATTACA	0.444
AAAACATA	0.39
AATGCAGT	-0.00748
CGTTACAG	-0.0046
GCTGGGAC	-0.263
CACATTGA	0.097
GACATGCA	0.294
GGCCAGCC	-0.192
AGACATAT	0.0652
CCTTGTAA	0.454
ACGTAATG	0.408
ACAACACT	0.248
AGCGGTTC	-0.0786
GATACGCA	0.144
CCTTGTTA	0.371
ATTTACAG	0.269
CATGTAAG	0.47
ACCTGCAG	-0.0825
ACACGTTC	0.303
AGAGGTCC	-0.273
AGCCACCG	-0.248
GTCGTGTA	0.464
AACACGAG	0.377

Sequence	PBM E-score
GATTAACC	-0.108
ACCACGGG	-0.213
GCTTAACA	0.378
GTGGACCA	-0.0852
TACACAAA	0.431
ACAGAGAG	-0.0914
AGTTTCGG	-0.031
TCATTCCA	-0.147
AACTACAT	0.392
GTTGTATA	0.38
ACTTACAA	0.29
ATAAACAC	0.365
CACTGTTA	0.0828
GCGCCAGA	-0.138
GACTCTGC	-0.314
CCATGCTA	0.0439
ACGATGTA	0.376
AGGAGAGG	-0.277
AAATTTAC	0.375
ATTGTGTC	0.233
ACGTTATC	0.145
AGGTAATA	0.139
CTGAGGGC	-0.3
TCATTAGA	0.0985
AAGGGCTC	-0.21

Sequence	PBM E-score
ATATACAA	0.343
ATGTGTAG	0.349
ATATACAC	0.422
ACAAGCGA	0.112
ACACTACT	0.105
CCCTTTAC	0.134
ATTGTATA	0.171
TCATGTAA	0.482
AAAATCGT	0.0614
CTCTGTAA	0.195
CGTGTGTC	0.2
CACCGGCG	-0.12
AAACACCA	-0.0494
AAACGATG	0.0541
CTTACGTA	0.307
ATGTAGGA	0.236
ATGCTGGC	0.0473
AAACATAG	0.291
AATTAACT	0.173
CATTACAG	0.326
ATATAACA	0.384
ATGTTGTG	0.362
GGGTGTAC	-0.0223
AGCGCGTA	0.388
TGAAGCAA	0.0475

Sequence	PBM E-score
AACTGTTG	-0.104
CCCTTAAA	-0.0696
TACATGGA	0.429
ATTACGCA	0.435
GTCGTGGA	-0.154
CCGCTCTC	-0.296
GCATACAC	0.256
GCTAACAA	0.164
ACAGTAGC	-0.0946
GCACGGTA	-0.0709
CGTGTAAG	0.467
CAATGTAG	0.172
CAGCTGTA	-0.117
AGCTAACG	0.117
GAACATGC	0.272
ACGTGTTG	0.415
AGAACTAA	0.189
GCTTACAC	0.362
ACACGTCG	0.302
ATTTACCC	0.0345
CGCGTTAA	0.427
CAGCCACA	-0.111
CCCAATCC	-0.281
CTCTACAC	0.368
CTGTTTTA	0.0458

Sequence	PBM E-score
TAGGTTGA	0.0343
CGATGTAA	0.417
AGCTTGTA	0.379
ATCATGTG	0.209
GCATTGAC	0.0683
GGTTGAAA	-0.0197
CTACATAA	0.317
CTTACATC	0.283
AGGTATTC	0.139
GTACGTAA	0.34
ATACGTAG	0.257
TACGTCGA	0.0708
CGTTTTTA	0.253
CAGATACC	-0.251
CATACATC	0.253
AGCTTGTG	0.11
ATTAACAC	0.455
CTAGACGA	-0.137
AGTAACAT	0.295
CCCGACAG	-0.191
CTTTACAA	0.38
CCGTATAC	0.0388
ATGTTATG	0.425
AACGATCT	-0.0798
AGTAAAAA	0.196

Sequence	PBM E-score
ACACGGTG	0.392
ATGTATCC	0.294
AGTGTATA	0.114
TTGTTAAA	0.359
TATTAATA	0.173
ACTACACG	0.454
ACCCTTGC	-0.209
GTTTTATA	0.144
CTCGTGTC	0.257
CACATGAC	0.267
ATACACGG	0.445
ATAACCAC	-0.0123
CTTTAACA	0.363
CATGTTAC	0.41
TGTATAAA	0.342
CTTGTAAC	0.36
ACTGTAAG	0.0573
AGTCGGGA	-0.192
CTTTACGA	0.185
GATTCCAA	-0.0677
CTGTCCAA	-0.0758
AAGTACAA	0.199
GCAAAACA	0.135
ATTACGGG	-0.0184
ATGTGTCA	0.261

Sequence	PBM E-score
CTGCGTAA	0.417
GGACATAA	0.05
CCACGGTC	-0.326
AAGATCAC	-5e-05
ACAACATC	0.263
TATCTAAA	0.141
AAACATGT	0.445
AAACGGGT	0.153
CTACGTAA	0.318
CCCCATTC	-0.266
AACGAACC	0.036
CGAGGCAA	0.126
AAGTGTAA	0.156
ATTAAGTC	0.189
AATGTAGG	0.0581
CTCAGAGA	-0.0918
CATACCCG	-0.117
CATGTTTA	0.437
AGACGCCT	-0.0767
CGCTGAGA	-0.139
ACGTCTGC	-0.182
ACACGTAG	0.351
AACTCTAA	0.0318
CTCACACC	-0.254
CTGTAATC	0.243

Sequence	PBM E-score
CCTTGTTC	-0.0497
AATTGCGT	0.201
CGTAAGAA	0.106
AAATACAA	0.347
AGCGTGTG	0.249
GCATGTTA	0.464
CTGATGTA	0.233
ACACGCAT	0.388
CGGCCTAG	-0.322
ATCATGTC	0.351
CACATGCA	0.234
ACCTTGTA	0.402
ATTAACAA	0.415
GTACATTA	0.316
ACGATTAC	0.383
TCGACTCA	0.0619
TACACAGA	0.424
TGTATTAA	0.413
TAACGCCA	0.0809
GGGTTCGA	-0.248
GCTAAGGA	-0.195
AGATACAG	-0.0238
GTGACACA	0.142
TAACACAA	0.43
GTGTGTCA	0.307

Sequence	PBM E-score
CTCAGTAA	-0.0267
TTATCGAA	0.0652
TAAACGGA	0.0215
AATGTCAA	0.182
ATGTTAAT	0.447
GTGTAGTA	0.323
AGGTTGGG	-0.0364
CAATACAA	0.256
CCCTCGCG	-0.199
AGCCACCC	-0.289
CTGTATAA	0.209
ACGGTGTA	0.205
TAGCTCAA	-0.0444
CGGGAGCC	-0.33
ATCAACAC	0.399
ACGGCCCC	-0.437
GTGGCCCA	-0.191
CAGCATTA	0.109
AGCGGCTA	-0.0688
GGTTTACA	0.396
CTGTAGAC	0.104
CGGACGGA	-0.198
GGACCTTA	-0.238
AACACTTC	0.138
CCTTTACA	0.448

Sequence	PBM E-score
CTCATGTC	0.295
CCTATTCA	-0.319
TATCCTCA	-0.113
AACGCAGG	0.0539
AAGACACA	0.183
ACAACAGG	0.155
CAACGGAG	-0.12
ATTTAACG	0.355
CCGATGTA	0.155
ATCACTGG	-0.0104
AGCATGTC	0.267
TAATGTCA	0.155
ATCCGTGG	-0.229
GCACGCCC	-0.0771
AAGTCGCG	0.111
ATGTGTGG	0.0473
GTCAGTAA	0.133
ATACTACA	0.32
ACACGCAC	0.382
GTGTTGTA	0.382
GGGATGTA	0.328
ATTAAACA	0.322
AAAACACA	0.333
AGACGACG	-0.129
ATCTACAT	0.452

Sequence	PBM E-score
CCAAGTCC	-0.309
ACATAACA	0.434
AGTAGACG	0.0433
AGTTACAG	0.0744
ATCAACCC	0.144
CCGTTCCG	-0.225
CTCTAGAG	-0.148
ACTGTGTG	0.128
CTTGTACA	0.403
AACATGTC	0.333
CTCATGTA	0.454
GGTGTACA	0.211
GCCATTTA	0.00861
ATACGTAA	0.379
CCAAGCAG	-0.127
TATCGTCA	-0.00037
GGTGTATA	0.0823
CTGAAAAC	0.1
AATAACAT	0.412
AATGTAAA	0.434
CGTGGCTC	-0.209
CTCCATCC	-0.1
ACTTACAG	0.134
GCCGAGCC	-0.127
ATGTAACC	0.304

Sequence	PBM E-score
TTGTACAA	0.442
CTTGCGTA	0.286
CGTTGTAG	0.242
GTACACCA	0.089
TACTCTCA	0.103
GTGATCAC	-0.229
AACACGGC	0.359
TTAAACAA	0.274
CAGCCGTC	-0.132
CGGTGGAG	-0.362
TCTACAAA	0.252
AAGCGTGT	0.371
CGCGTATC	0.219
CGTGTGCA	0.0955
ATAATAAC	0.187
ATAAAGAA	0.0809
CCATAACA	0.333
AGAACATA	0.248
CTATGTGA	0.172
GAATGTTA	0.287
ATTGCGTA	0.296
CATGCGAC	0.0966
AGACCACT	-0.00203
ATGTACTA	0.397
GTGTTTAA	0.351

Sequence	PBM E-score
GTTGGCGA	-0.0755
ATTACAAG	0.466
TCCTACCA	-0.318
GACGTGAA	-0.0003
CAACACGC	0.367
GCGTGTAC	0.427
CGTCCTTC	-0.152
GTTACTGA	0.171
GCGATGAA	0.0458
GTATGTGA	0.199
TACGCTGA	0.122
ACGTAAAC	0.295
AGCGTTAA	0.0425
CTGTAAGC	-0.0257
AAGGTCCG	-0.108
ACATATTG	0.142
CTCGTAAG	0.172
GCTTGTTA	0.286
ATGCACAC	0.106
